From PubChem BioAssay (NCATS)
Where “and” joins values, the source holds several entries; their conditions need not be identical. Equal entries are not always repeated. Inconclusive results are not listed. Where a call stands in place of a potency, no number is given. Some compounds were tested as several samples or in several runs, with calls that do not always agree. Calls of active or inactive are those of the source. Unless noted, calls come from the whole dose curve; as a rule, active = well fitted curve in the direction sought with a large enough effect; inconclusive = small, poorly fitted or top-dose-only effect, or another doubt; inactive = no such curve, though single readings can be large; an effect the other way counts as inactive or inconclusive.

Legend:
[1] = qHTS to identify inhibitors of the type 1 interferon - major histocompatibility complex class I in skeletal muscle: primary screen against the NCATS Pharmaceutical Collection (AID 1347407);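 note: luminescence of HiBiT knocked into endogenous HLA-B as interferon-induced MHC class I level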
Method in brief: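 Cells were seeded with 4 ng/ml IFN-beta, incubated 1 h, then dosed with compounds over eight 1:5 steps up to 46 uM final. After 24 h at 37 C, HiBiT lytic reagent was added and luminescence read after 10 min lysis in the dark.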

[2] = qHTS for inhibitors of adenylyl cyclases using a fission yeast platform: a pilot screen against the NCATS LOPAC library (AID 1347410)
Method in brief: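 Growth medium went into the plates first, then compounds were pinned (final up to 57 µM), then CHP2027 yeast were added. Plates were incubated overnight (18 h) at 30C in the dark, and GFP was measured by laser scanning cytometry.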

[3] = molecular target: Protein phosphatase 1D (Homo sapiens) (UniProt O15297); assay: Rhodamine-PBP qHTS Assay for Modulators of WT P53-Induced Phosphatase 1 (WIP1) (AID 1347425)
Chain of Protein phosphatase 1D (Homo sapiens) (O15297 whole entry, looked up): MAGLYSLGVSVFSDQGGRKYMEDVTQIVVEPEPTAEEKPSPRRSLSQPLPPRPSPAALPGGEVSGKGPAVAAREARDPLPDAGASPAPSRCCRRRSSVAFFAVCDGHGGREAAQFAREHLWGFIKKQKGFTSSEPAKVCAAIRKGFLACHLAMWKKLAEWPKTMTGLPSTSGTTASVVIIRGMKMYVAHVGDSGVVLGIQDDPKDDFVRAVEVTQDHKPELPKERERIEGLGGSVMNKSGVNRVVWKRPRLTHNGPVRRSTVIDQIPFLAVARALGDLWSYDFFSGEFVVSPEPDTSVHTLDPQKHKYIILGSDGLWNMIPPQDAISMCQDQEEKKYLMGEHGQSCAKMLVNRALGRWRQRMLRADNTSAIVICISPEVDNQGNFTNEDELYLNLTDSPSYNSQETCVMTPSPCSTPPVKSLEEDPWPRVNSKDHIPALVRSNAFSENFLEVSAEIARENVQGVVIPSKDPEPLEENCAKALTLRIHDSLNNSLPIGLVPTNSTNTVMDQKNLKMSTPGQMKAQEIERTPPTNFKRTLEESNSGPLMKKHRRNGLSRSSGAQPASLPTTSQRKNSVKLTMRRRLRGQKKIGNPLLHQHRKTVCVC
Method in brief: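 WIP1 (5 nM final) was preincubated with compound for 1 hour at room temperature. It then dephosphorylated 10 uM VEPPL-pS-QETFS peptide in Tris-HCl pH 7.5 with 30 mM MgCl2. Released Pi was detected by 10 uM Rh-PBP fluorescence (ex 525/em 598 nm) read at 1-min intervals for 11 min, as delta f1 - f0.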

[4] = Validation qHTS assay for inhibitors of Activation Induced Cytidine Deaminase (AID): UDG Counterscreen signal (AID 1347427)
Method in brief: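 Counterscreen read of UDG activity (2 U/mL, 4/3x) in the FRET deamination format with AID (1 uM, 4/3x), DJC20/DJC23 substrates (250 nM, 4x), 4 h at room temperature. NaOH stop, fluorescence at 560 ex/665 em.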

[5] = molecular target: Single-stranded DNA cytosine deaminase (Homo sapiens) (UniProt Q9GZX7); assay: Validation qHTS assay for inhibitors of Activation Induced Cytidine Deaminase (AID): AID signal (AID 1347429)
Chain of Single-stranded DNA cytosine deaminase (Homo sapiens) (Q9GZX7 whole entry, looked up): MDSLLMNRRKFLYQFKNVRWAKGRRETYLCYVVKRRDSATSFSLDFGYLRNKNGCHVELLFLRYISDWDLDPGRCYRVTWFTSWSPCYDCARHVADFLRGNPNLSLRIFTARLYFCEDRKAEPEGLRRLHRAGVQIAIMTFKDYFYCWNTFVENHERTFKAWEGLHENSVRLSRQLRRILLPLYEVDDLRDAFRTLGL
Method in brief: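 AID and UDG were combined and compounds added at final up to 114 uM, then DJC20/DJC23 FRET substrate was added for 4 hr at room temperature. NaOH was then added for 30 min before fluorescence was read at 540/590 nm.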

[6] = Primary qHTS for inhibitors of La Crosse Virus (LACV) - induced cell death in SH-SY5Y cells (AID 1508616);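 note: top concentration of the series differs between compounds; higher means more rescue of cells from virus-induced death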
Method in brief: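 Luminescent ATP readout (ATPLite 1step, 5 min room temperature) measured rescue from LACV-induced death after 6 days of infection at 0.01 MOI; normalized to infected DMSO wells and uninfected DMSO wells.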

[7] = molecular target: Calcium and integrin-binding protein 1 (Homo sapiens) (UniProt Q99828); assay: Validation qHTS for Identification of Calcium Integrin Binding protein 1 (CIB1) Competitor (AID 1508618)
Chain of Calcium and integrin-binding protein 1 (Homo sapiens) (Q99828 whole entry, looked up): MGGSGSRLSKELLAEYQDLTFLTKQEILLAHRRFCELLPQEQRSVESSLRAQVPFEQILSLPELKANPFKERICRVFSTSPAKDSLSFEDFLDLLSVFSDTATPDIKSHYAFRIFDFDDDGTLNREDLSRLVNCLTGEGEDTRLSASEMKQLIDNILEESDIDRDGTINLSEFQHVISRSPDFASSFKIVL
Method in brief: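 Fluorescence polarization with 1 uM CIB1-GST and 100 nM FITC-alphaIIb peptide in HEPES pH 7.4, NaCl, 5 mM CaCl2, Tween20. Compounds at up to 114 uM final, preincubated with protein 15 min; read after 15 min more at RT.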

[8] = molecular target: Calcium and integrin-binding protein 1 (Homo sapiens) (UniProt Q99828); assay: Primary qHTS for Identification of Calcium Integrin Binding Protein 1 (CIB1) Competitor (AID 1508620);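 note: GST tagged CIB1 binding a fluorescein labelled alphaIIb integrin peptide tracer; top concentration of the series differs between compounds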
Method in brief: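 CIB1-GST (1 uM final) and compound incubated 15 min at room temperature before adding FITC-alphaIIb peptide tracer (100 nM final). Competition for binding read by fluorescence polarization (ex 480, em 540) after another 15 min at room temperature.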

[9] = Counterscreen qHTS for small molecule stabilizers of the endoplasmic reticulum resident proteome: GLuc-NoTag assay (AID 1508627);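 note: SH-SY5Y cells given compound then 100 nM thapsigargin to empty ER calcium; series mostly up to about 76 µM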
Method in brief: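 Luminescence of Gaussia luciferase secreted into the medium (coelenterazine, 0.07x final, unlysed cells) was the read-out. Human SH-SY5Y neuroblastoma cells constitutively secreting untagged GLuc received compound for 19 h, then 100 nM thapsigargin for 4 h.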

[10] = Confirmatory qHTS for small molecule stabilizers of the endoplasmic reticulum resident proteome: Secreted ER Calcium Modulated Protein (SERCaMP) assay (AID 1508628); note: nearly all actives have a fitted effect of over 40% in size; note: potency is the fitted concentration of half-maximal effect
Method in brief: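 We seeded SH-SY5Y-GLuc-SERCaMP cells, added compounds (three concentrations in the primary run, eleven up to 76.6 uM in confirmation), incubated 16 h, depleted ER calcium with thapsigargin, and read luciferase 4 h later.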

[11] = Cell Viability qHTS for small molecule stabilizers of the endoplasmic reticulum resident proteome (AID 1508629); details: cell viability counter-screen, 100 nM thapsigargin for final 4 h;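 note: human SH-SY5Y neuroblastoma cells carrying the GLuc-SERCaMP reporter; compound exposure about 46 h in total before the viability read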
[12] = Primary qHTS for small molecule stabilizers of the endoplasmic reticulum resident proteome: Secreted ER Calcium Modulated Protein (SERCaMP) assay (AID 1508630)
Method in brief: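 GLuc-SERCaMP-expressing SH-SY5Y cells, pretreated 16 h with compound, are challenged with thapsigargin to empty ER calcium stores; after 4 h, coelenterazine is added directly to the medium and luminescence is imaged.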

[13] = molecular target: Cytochrome P450 2C9 (Homo sapiens) (UniProt P11712); assay: Cytochrome P450 family 2 subfamily C member 9 (CYP2C9) small molecule antagonists: luciferase biochemical (cell-free) qHTS assay (AID 1645842; active = well fitted curve in the direction sought with a large enough effect in the repeat runs; an effect the other way counts as inactive or inconclusive; note: nearly all actives have a fitted effect of over 55% in size; note: potency is the fitted concentration of half-maximal effect)
Chain of Cytochrome P450 2C9 (Homo sapiens) (P11712 whole entry, looked up): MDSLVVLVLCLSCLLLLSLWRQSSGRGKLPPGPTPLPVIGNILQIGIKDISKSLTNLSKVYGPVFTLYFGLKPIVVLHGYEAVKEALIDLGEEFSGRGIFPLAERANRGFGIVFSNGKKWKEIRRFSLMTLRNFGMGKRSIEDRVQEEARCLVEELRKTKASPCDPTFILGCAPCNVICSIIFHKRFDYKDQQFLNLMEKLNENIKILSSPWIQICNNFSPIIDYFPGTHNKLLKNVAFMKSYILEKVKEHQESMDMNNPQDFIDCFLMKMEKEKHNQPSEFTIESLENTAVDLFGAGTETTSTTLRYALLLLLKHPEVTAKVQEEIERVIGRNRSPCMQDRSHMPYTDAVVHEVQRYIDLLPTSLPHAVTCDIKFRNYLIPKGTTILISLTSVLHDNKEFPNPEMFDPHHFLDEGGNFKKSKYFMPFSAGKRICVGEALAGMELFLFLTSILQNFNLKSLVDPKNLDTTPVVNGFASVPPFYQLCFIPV
Method in brief: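 Luminescence, after 20 min with luciferin detection reagent, reflected CYP2C9 turnover during a 1 h NADPH-driven reaction at 37C. Enzyme-substrate mix contained 0.4% bovine serum albumin and was preincubated with compound 10 min at room temperature.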

[14] = qHTS to identify inhibitors of the type 1 interferon - major histocompatibility complex class I in skeletal muscle: primary screen against the NCATS LOPAC collection (AID 1347405);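 note: lytic HiBiT luminescence reporting HLA-B protein level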
Method in brief: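 Immortalized human C25cl48 myoblasts with HiBiT knocked into endogenous HLA-B*08:01 were stimulated with 4.0 ng/ml IFN-beta and given compounds in a 7-point, 1:4.3 titration from 46 uM final; after 24 hrs, lytic HiBiT luminescence was read.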

[15] = molecular target: Protein phosphatase 1D (Homo sapiens) (UniProt O15297); assay: RapidFire Mass Spectrometry qHTS Assay for Modulators of WT P53-Induced Phosphatase 1 (WIP1) (AID 1347424);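 note: amount of dephosphorylated VEPPL-S-QETFS peptide product formed by WIP1; series mostly up to about 63 µM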
Method in brief: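 10 nM WIP1 + cpd, 1 h RT; + 2 uM VEPPL-pS-QETFS, 5 min RT; stop 0.5% formic acid; labelled product standard 1 uM; RapidFire MS. Buffer 50 mM Tris pH 7.5, 30 mM MgCl2, 1 mM TCEP.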

[16] = A High-Content qHTS Against Drug Library for the Identification of Small Molecules that Inhibit DYT1 Early Onset Primary Dystonia-Associated Cell Pathology (AID 1645839; calls by dose curve; note: series mostly up to about 46 µM)
Method in brief: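 In this high-content image screen, delE TorsinA mislocalization in inducible Flp-In 293 cells is scored as %pathology, with cell count serving as the counterscreen. Compound exposure lasts 48 h under tetracycline induction in reduced-serum medium.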

[17] = molecular target: Cytochrome P450 2D6 (Homo sapiens) (UniProt P10635); assay: Cytochrome P450 family 2 subfamily D member 6 (CYP2D6) small molecule antagonists: luciferase biochemical (cell-free) qHTS assay (AID 1645840; active = well fitted curve in the direction sought with a large enough effect in the repeat runs; an effect the other way counts as inactive or inconclusive; note: nearly all actives have a fitted effect of over 55% in size; note: potency is the fitted concentration of half-maximal effect)
Chain of Cytochrome P450 2D6 (Homo sapiens) (P10635 whole entry, looked up): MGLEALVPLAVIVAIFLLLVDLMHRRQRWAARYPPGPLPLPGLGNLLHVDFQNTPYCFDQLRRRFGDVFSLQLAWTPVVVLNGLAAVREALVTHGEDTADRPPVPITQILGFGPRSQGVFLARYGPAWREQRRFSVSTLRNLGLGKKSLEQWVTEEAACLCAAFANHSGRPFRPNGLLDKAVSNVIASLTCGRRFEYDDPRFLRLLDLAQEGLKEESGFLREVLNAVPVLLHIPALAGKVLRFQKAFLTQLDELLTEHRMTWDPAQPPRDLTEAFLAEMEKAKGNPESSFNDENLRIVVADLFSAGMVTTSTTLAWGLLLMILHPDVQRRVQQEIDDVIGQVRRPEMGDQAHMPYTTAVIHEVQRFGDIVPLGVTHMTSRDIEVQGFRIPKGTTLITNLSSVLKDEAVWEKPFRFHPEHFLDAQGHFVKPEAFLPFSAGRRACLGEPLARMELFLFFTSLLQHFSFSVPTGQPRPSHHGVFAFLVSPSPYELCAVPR
Method in brief: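 P450-Glo luminescent screen: recombinant CYP2D6 enzyme–proluciferin substrate mix preincubated with compound 10 min at room temperature, then NADPH regeneration added for 1 h at room temperature. Detection reagent added for 20 min; luciferin light read as relative luminescence units.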

[18] = qHTS to identify inhibitors of the type 1 interferon - major histocompatibility complex class I in skeletal muscle: primary screen against the NCATS Mechanism Interrogation Plate v5.0 (MIPE) Libary (AID 1347411); note: nearly all actives have a fitted effect of over 65% in size
Method in brief: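 Immortalized human C25cl48 myoblasts with HiBit knocked into endogenous HLA-B*08:01 were stimulated with 4.0 ng/ml IFN-beta and exposed to compounds (11-point 1:3 titration, top 46 uM final) for 24 hrs at 37 C; HiBiT lytic luminescence measured.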

SMILES	Potency [1]	outcome [2]	outcome [3]	outcome [4]	Potency [5]	outcome [6]	outcome [7]	Potency [8]	Potency [9]	Potency [10]	max response [11]	Potency [12]	Potency [13]	Potency [14]	outcome [15]	Potency [16]	Potency [17]	Potency [18]
CC1=C(/C=C/C(C)=C/C=C/C(C)=C/C(=O)Nc2ccc(O)cc2)C(C)(C)CCC1	inactive	inactive	inactive	inactive	inactive	inactive	inactive	inactive	inactive	inactive and 31.6 µM (active)	14.9% (inactive)	inactive	2.75 µM (active)					
CC(C)NCC(O)COc1cccc2[nH]ccc12 (stereo not given)	inactive	inactive	inactive	inactive	inactive	inactive	inactive	inactive						inactive	inactive	inactive		
O=C(NCCN1CCOCC1)c1ccc(Cl)cc1	inactive	inactive	inactive	inactive	inactive	inactive	inactive	inactive					inactive	inactive	inactive	inactive	9.77 µM (active)	
COc1cc2ncnc(Nc3ccc(F)c(Cl)c3)c2cc1OCCCN1CCOCC1	inactive		inactive					inactive	inactive				inactive		inactive		4.9 µM (active)	inactive
NCCS	inactive	inactive	inactive	inactive	inactive	inactive	inactive	inactive				inactive	inactive	inactive	inactive	inactive	inactive	
COc1ccccc1N1CCN(CCCNc2cc(=O)n(C)c(=O)n2C)CC1	inactive	inactive	inactive	inactive	inactive	inactive	inactive	inactive					inactive	inactive	inactive	inactive		
C[N+](C)(C)CC(=O)O	inactive		inactive			inactive							inactive		inactive	inactive	inactive	inactive
CCN1CCC[C@H]1CNC(=O)c1cc(S(N)(=O)=O)ccc1OC	inactive	inactive	inactive	inactive	inactive	inactive	inactive	inactive				inactive	inactive	inactive	inactive	inactive	inactive	
CC(=O)CCCCn1c(=O)c2c(ncn2C)n(C)c1=O	inactive	inactive	inactive	inactive	inactive	inactive						inactive	inactive	inactive	inactive	inactive	inactive	
